D3 antag – blocks the human D3 dopamine receptor | P35462 | D3R cells, DiscoveRx beta-arrestin luminescence, antagonist mode; active compounds read low | max response, negative = inhibition, % | actives 2.5% (n = 360,000) | AID 652054; in the data active = max response below about -50%; inconclusive = no clear call, values can overlap the other calls; note: % is set by controls: 0 for no effect and ±100 for the full control effect
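Cells expressing the human receptor were seeded at 1500 cells/well, incubated overnight at 37 degrees C in 5% CO2, then exposed to library compounds with dopamine controls for 90 minutes at 37 degrees C before luminescent detection.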
Rango-impB inh – Rango-importin beta binding inhibition; actives 0.031% (n = 340,000); Potency, µM (top dose mostly 92.2 µM), for inactives: at the top dose inhibition of complex formation; AID 540263; Rango CFP/YFP FRET sensor + importin beta, 45 min; Q14974;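 note: potency is the fitted concentration of half-maximal effect; 0% = DMSO wells and 100% = buffer wells lacking importin beta; nearly all actives have a fitted effect of over 15% in size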
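FRET biosensor Rango (snurportin 1 IBB between N-terminal EYFP and C-terminal Cerulean), 50 nM in PBS/1 mM DTT/0.02% Tween-20/0.1% BSA, preincubated 5 min RT with compound; 0.125 microM importin beta added, 45 min RT, CFP/YFP FRET ratio read.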
TSG101-PTAP inh – blocks PTAP/TSG101 interaction to inhibit HIV-1 budding; Fluorescence polarization, FITC-PTAP peptide / Tsg101 binding; AID 493005; 340,000 tested, under 10 active; Potency, µM (top dose mostly 115 µM), for the others: top-dose activity change, negative = inhibition, most hits filed as inhibitors; active = well fitted inhibition curve with a large enough effect in the main read-out, with a control signal flat, not every such curve was filed as active; inconclusive = small, poorly fitted or top-dose-only effect, or effect the other way, or a change in a side signal; inactive = no such curve, though single readings can be large or run the other way; note: potency is the fitted concentration of half-maximal effect; % of control where 0% means no effect
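Fluorescence anisotropy tracks displacement of a FITC-tagged PTAP peptide (50 nM) from the Tsg101 binding domain (10 uM), following a 20 min room-temperature incubation at pH 7.5.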
Mm-Cpn inhibitor – blocks the Methanococcus maripaludis chaperonin Mm-Cpn; purified Mm-Cpn ATPase, ADP Transcreener TR-FRET; Potency, µM (top dose mostly 76.9 µM), without a hit: at the highest dose activity, negative = inhibition, hits mostly inhibitors; actives 0.031% (n = 330,000); AID 504842; active = well fitted inhibition curve with a large enough effect; inconclusive = small, poorly fitted or top-dose-only effect; note: potency is the fitted concentration of half-maximal effect; % is set by controls: 0 for no effect and ±100 for the full control effect; nearly all actives have a fitted effect of over 80% in size
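ATPase read-out: TR-FRET ADP immunoassay (anti-ADP Eu cryptate vs ADP-d2), ex 320 nm, em 590/665 nm; signal drops as ADP forms. Enzyme 25 nM, ATP 10 uM, 30 min at 37°C after 10 min compound preincubation.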
Rango release inh – inhibitors of RanGTP-induced Rango-importin beta complex dissociation; Biochemical FRET Rango-importin beta, RanGTP-induced dissociation; Potency, µM (doses to about 46.1 µM), without a hit: at the highest dose activity change, negative = inhibition; actives 0.071% (n = 340,000); AID 540253; note: potency is the fitted concentration of half-maximal effect; % of control where 0% means no effect; nearly all actives have a fitted effect of over 45% in size
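Two FRET readings bracket the reaction: one 5 min after compound meets Rango–importin beta, another 45 min after RanGTP-RCC1 (0.6 uM Ran, 0.2 uM RCC1, 2 mM GTP) is added. Only the second defines inhibition.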
D3 ag – D3 dopamine receptor (human) agonism; P35462; D3R DiscoveRx beta-arrestin cells, luminescence, 90 min; max activation, %; actives 0.58% (n = 410,000); AID 652048; in the data active = max activation above about 30%; note: 0% is about no effect
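Agonist-mode cell screen: cells plated at 1500/well and incubated overnight at 37 °C, then exposed to library compounds for 90 min at 37 °C. Detection reagent was added for 30–60 min at room temperature, and luminescence was read.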
Numbers without * were called inactive; ? = inconclusive; . = no result shown; [ ] = remark or other dose. Rows were chosen to be rich in hits. Some 2.9% of all compounds tested hit in one or more screens of this group. Unless noted, calls come from the whole dose curve.

SMILES	D3 antag	Rango-impB inh	TSG101-PTAP inh	Mm-Cpn inhibitor	Rango release inh	D3 ag
O=C(c1cnsn1)N1CCC(CO)(Cc2cccc(F)c2)CC1	1	1%	-4%	-2%	20%	13
CC(=O)/C(N=Nc1ccc(SC(F)F)cc1)=C(\C)O	-59*	-3%	-9%	6%	-15%	1
C=CCc1cc(OC)ccc1OCCOCCN1CCc2ccccc2C1	-88*	-1%	-2%	4%	-10%	-24
CN1CCN(CCCC(=O)c2ccc(C3CCCC3)cc2)CC1	-55*	0%	-3%	-1%	14%	-42
OCC1(Cc2ccccc2)CCCN(Cc2c[nH]c3ccccc23)C1 (stereo unspecified)	-57*	-3%	-2%	0%	0%	-30
Oc1ccccc1/C=N/Nc1ncc(Br)cn1	-20	-2%	-3%	1%	4%	-1
CCC1Nc2ncnc(N3CCN(c4ccccn4)CC3)c2N(Cc2ccc(Br)cc2)C1=O (stereo unspecified)	-142*	-1%	-5%	-1%	-10%	-96
CO/N=C(\C(=O)N[C@@H]1C(=O)N2C(C(=O)O)=C(CSc3cnns3)CS[C@H]12)c1csc(N)n1	.	.	.	.	.	0
O=C(Cc1ccccc1)N1CCCC(c2nc(-c3ccc(S(=O)(=O)N4CCCC4)cc3)no2)C1 (stereo unspecified)	9	1%	-9%	0%	0%	26
CC1(C)C[C@H](O)[C@]2(CO)[C@H](O)C[C@]3(C)C(=CCC4[C@@]5(C)CC[C@H](O)C(C)(C)C5CC[C@]43C)[C@@H]2C1 (stereo partly specified)	-84*	0%	4%	-3%	-3%	-7
COc1cccc2cc(C(=O)Nc3ccc(CC(=O)O)cc3)c(=O)oc12	.	.	.	.	.	3
CN(C)CCCC1Sc2ccccc2Sc2ccccc21 (stereo unspecified)	-69*	7%	3%	.	8%	-40
O=C(COc1ccccc1)NC1CCN(Cc2ccccc2)CC1	?	-4%	-6%	-2%	-14%	-59
Cc1ccc(CN(C(=O)COc2ccc(Br)cc2)c2ccccn2)o1	.	.	.	.	.	0
O=C1OCCN1C(=O)[C@H]1[C@H](c2ccc(Cl)cc2)C(c2ccccc2)=NN1c1ccccc1	-2	?	9%	?	-19%	4
CNC(=S)Nc1cccc(-c2cnc3ccccc3n2)c1	-74*	2%	-7%	1%	-10%	-12
COc1cc(/C=N/N2CCN(Cc3ccc(C)cc3)CC2)cc(OC)c1O	-79*	1%	-6%	0%	-13%	-23
CCOC(=O)c1c(S(=O)(=O)Nc2ccccn2)c(C)n(C)c1C	8	-1%	-2%	-1%	0%	5
COc1ccc(C[C@@H]2CN3C(=NC[C@@H]3C)N2CCNC(=O)c2ccc(C)c(Br)c2)cc1	-52*	-1%	1%	.	-5%	-58
CCOC(=O)C1=C(C)NC(=S)N(C(C)=O)C1c1ccc(Cl)cc1 (stereo unspecified)	?	2%	-6%	-1%	-19%	-7
CCCCc1cc(=O)oc2cc(C)c(CN3CCCC3)c(O)c12	16	0%	-3%	0%	-19%	30*
CC1CCN(c2ccc3c(c2)S(=O)(=O)c2cccc(C(=O)NC[C@@H]4CCCO4)c2C3=O)CC1	108	?	4%	-1%	?	31*
Oc1ccc2ccccc2c1CN1CCN(c2ccccc2F)CC1	-95*	0%	-1%	0%	2%	-6
Cc1ccc(Cl)cc1-c1cc(C(=O)NCC2CCCCC2)[nH]n1	-70*	.	.	.	.	-23
C[C@@H]1CN([C@H](C)CO)C(=O)CCCn2cc(nn2)CO[C@H]1CN(C)C(=O)Nc1ccc(C(C)(C)C)cc1	-100*	.	.	.	.	-14
SMILES	D3 antag	Rango-impB inh	TSG101-PTAP inh	Mm-Cpn inhibitor	Rango release inh	D3 ag
O=C(CN1C(=O)CC(c2ccccc2)=Nc2ccccc21)NCc1ccccc1	0	0%	-2%	-1%	-11%	1
COc1ccccc1/C=C/CN1CCN(c2ccccc2)CC1	-64*	-2%	-2%	-2%	13%	19
C/C(=N\NS(=O)(=O)c1ccc(Cl)c([N+](=O)[O-])c1)c1ccc(C)o1	-70*	3%	-6%	-1%	11%	7
Cc1cc(C)c(S(=O)(=O)N/N=C/c2ccc3c(c2)OCO3)c(C)c1	-71*	0%	-2%	0%	-5%	6
Cc1ccc(CN(C(=O)COc2ccccc2[N+](=O)[O-])c2ccccn2)o1	.	.	.	.	.	38*
Cc1ccc(Cn2nnc(C(=O)Nc3cccc(C)c3C)c2N)cc1	10	2%	2%	0%	1%	-2
O=C(CSc1nc2ncccc2[nH]1)Nc1c(F)cc(F)cc1Br	-58*	5%	1%	2%	-3%	-3
CCc1nc(SCCO)c2oc3ccccc3c2n1	-24	0%	2%	3%	16%	0
OCCN1CCN(C2Cc3cc(Cl)ccc3Sc3ccc(Cl)cc32)CC1 (stereo unspecified) (tested in a mixture with another compound)	-72*	-2%	-1%	0%	9%	6
Cc1cc(C)c(NC(=O)CCS(=O)(=O)c2cc3c(cc2Cl)NC(=O)CO3)c(C)c1	.	.	.	.	.	-12
Cc1ccc2nc3n(c(=O)c2c1)CCCCC3	-11	-1%	0%	1%	-7%	3
CN(C/C=C/c1ccccc1)Cc1cccc2ccccc12	-100*	0%	1%	-1%	1%	-89
Cc1[nH]c(=O)[nH]c(=O)c1Sc1ccccc1[N+](=O)[O-]	-4	0%	0%	1%	11%	-9
Cc1cc(Cl)c(S(=O)(=O)N/N=C/c2ccc3c(c2)OCO3)c(Cl)c1	?	0%	-1%	0%	0%	-15
CC(C)(C)OC(=O)NCCC(=O)Oc1ccc2ccc(=O)oc2c1	36	?	-1%	-7%	9.2µM*	2
CCOC(=O)Cc1nc2ccccc2[nH]1	16	?	-4%	1%	?	-23
COc1cc(NC(=O)CCN2CCN(Cc3ccccc3)CC2)cc(OC)c1	-54*	-2%	-4%	.	-6%	-2
O=C(NC(c1ccc(Cl)cc1)c1ccsc1)C1CCN(Cc2cccc(Cl)c2)CC1 (stereo unspecified)	-50*	.	.	.	.	-18
Cc1ccc(CN2CCC(NC(=O)c3ccccc3)CC2)cc1	-96*	3%	1%	2%	-5%	-19
CC1=NC(=O)C(N=Nc2ccccc2C(=O)O)N1c1ccccc1 (stereo unspecified)	51	4%	-6%	-1%	20%	32*
COc1ccc([C@H]2CC(=O)C=C(c3ccc(-c4ccccc4)cc3)C2)cc1OC	0	0%	-3%	-1%	3%	-1
